Assay results taken from PubChem BioAssay.
Activity calls are given as the source filed them.

Experiments:
[1] = tested on: Plasmodium falciparum Sir2 (PF13_0152, Sir2A); assay: Plasmodium falciparum Sir2A binding compounds – biochemical, small-molecule microarray, 635 nm fluorescence, primary screen (AID 1098); conditions: fluorescence 635 nm, higher = more signal;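 note: score merges spot fluorescence intensity with its signal-to-noise ratio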
[2] = probe aDKK1 binding to arrayed compounds – biochemical, biotinylated probe, 635/667 nm fluorescence, primary screen (AID 1099); conditions: small-molecule microarray, higher = more signal;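 note: score merges 667nm spot fluorescence with signal to noise across triplicate slides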
[3] = probe aCHRDL2 binding to arrayed compounds – biochemical, biotinylated probe, 635/667 nm fluorescence, primary screen (AID 1100); conditions: small-molecule microarray, higher = more signal
[4] = change in splice reporter luminescence, either direction, cell-based, HEK293, spliceosome inhibition project, primary screen (AID 1101); conditions: HEK293 splicing luciferase reporter, 24 h, higher = more signal, called active from +8 up or from −8 down;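 note: HEK293 cells carrying a splicing-competent luciferase reporter gene; test concentration not given here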
[5] = molecular target: Fibroblast growth factor 10 (Homo sapiens) (UniProt O15520); assay: compounds binding fibroblast growth factor 10 – biochemical, small-molecule microarray, 635 nm fluorescence, primary screen (AID 1102); conditions: FGF10 binding, fluorescence 635 nm, higher = more signal
Chain of Fibroblast growth factor 10 (Homo sapiens) (O15520 whole entry, looked up): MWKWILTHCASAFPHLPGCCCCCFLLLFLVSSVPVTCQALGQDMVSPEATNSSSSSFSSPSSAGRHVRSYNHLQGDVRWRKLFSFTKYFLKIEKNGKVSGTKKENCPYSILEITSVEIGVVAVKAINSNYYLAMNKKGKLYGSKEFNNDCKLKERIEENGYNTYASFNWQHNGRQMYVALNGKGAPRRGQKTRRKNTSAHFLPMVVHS

[6] = tested on: glycogen synthase kinase-3 (GSK3A per assay name; protocol says GSK3B); assay: compounds binding glycogen synthase kinase-3 – biochemical, small-molecule microarray, 635 nm fluorescence, GSK3A, primary screen (AID 1103); conditions: fluorescence 635 nm, higher = more signal; note: the record names both GSK3A and GSK3B
[7] = molecular target: Epidermal growth factor receptor (Homo sapiens) (UniProt P00533); assay: compounds binding epidermal growth factor receptor – biochemical, small-molecule microarray, 635 nm fluorescence, primary screen (AID 1104); conditions: EGFR binding, higher = more signal;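 note: score merges 667 nm emission intensity with spot signal to noise over triplicate slides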
Chain of Epidermal growth factor receptor (Homo sapiens) (P00533 whole entry, looked up): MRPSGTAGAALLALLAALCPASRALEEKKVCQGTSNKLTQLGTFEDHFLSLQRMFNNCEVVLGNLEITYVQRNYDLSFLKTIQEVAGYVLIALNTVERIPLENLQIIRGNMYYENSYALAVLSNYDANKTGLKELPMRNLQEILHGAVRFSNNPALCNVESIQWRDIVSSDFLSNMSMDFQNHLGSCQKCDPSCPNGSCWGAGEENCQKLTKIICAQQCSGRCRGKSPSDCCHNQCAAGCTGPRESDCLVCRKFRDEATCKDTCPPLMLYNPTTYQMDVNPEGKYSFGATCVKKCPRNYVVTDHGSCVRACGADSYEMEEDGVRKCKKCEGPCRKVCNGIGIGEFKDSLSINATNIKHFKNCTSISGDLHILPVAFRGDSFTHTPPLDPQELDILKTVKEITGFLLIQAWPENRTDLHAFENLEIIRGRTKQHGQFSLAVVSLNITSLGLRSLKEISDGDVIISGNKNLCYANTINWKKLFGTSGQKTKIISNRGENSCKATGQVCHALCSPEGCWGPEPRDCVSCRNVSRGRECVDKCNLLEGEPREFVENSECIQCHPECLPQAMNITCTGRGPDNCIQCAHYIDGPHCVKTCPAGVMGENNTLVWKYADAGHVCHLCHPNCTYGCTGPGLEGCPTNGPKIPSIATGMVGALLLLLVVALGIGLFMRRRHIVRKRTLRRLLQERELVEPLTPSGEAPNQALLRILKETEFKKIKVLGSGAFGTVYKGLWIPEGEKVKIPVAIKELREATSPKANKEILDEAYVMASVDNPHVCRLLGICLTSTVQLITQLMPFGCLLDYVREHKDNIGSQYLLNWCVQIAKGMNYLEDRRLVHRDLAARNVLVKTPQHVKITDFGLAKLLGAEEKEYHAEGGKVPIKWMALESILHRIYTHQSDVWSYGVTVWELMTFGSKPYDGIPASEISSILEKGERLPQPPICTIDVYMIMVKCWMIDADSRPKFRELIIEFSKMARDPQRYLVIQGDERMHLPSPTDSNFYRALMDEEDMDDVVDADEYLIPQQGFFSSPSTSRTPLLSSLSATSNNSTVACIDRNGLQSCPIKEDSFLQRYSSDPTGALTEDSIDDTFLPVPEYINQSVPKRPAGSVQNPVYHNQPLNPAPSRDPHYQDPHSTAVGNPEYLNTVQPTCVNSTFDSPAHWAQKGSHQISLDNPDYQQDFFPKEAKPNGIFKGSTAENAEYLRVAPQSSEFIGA

[8] = molecular target: Follistatin-related protein 3 (Homo sapiens) (UniProt O95633); assay: compounds binding follistatin-related protein 3 – biochemical, small-molecule microarray, 635 nm fluorescence, primary screen (AID 1105); conditions: FSTL3 binding, higher = more signal;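 note: score merges emission near 667 nm and signal to noise per printed spot across three slides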
Chain of Follistatin-related protein 3 (Homo sapiens) (O95633 whole entry, looked up): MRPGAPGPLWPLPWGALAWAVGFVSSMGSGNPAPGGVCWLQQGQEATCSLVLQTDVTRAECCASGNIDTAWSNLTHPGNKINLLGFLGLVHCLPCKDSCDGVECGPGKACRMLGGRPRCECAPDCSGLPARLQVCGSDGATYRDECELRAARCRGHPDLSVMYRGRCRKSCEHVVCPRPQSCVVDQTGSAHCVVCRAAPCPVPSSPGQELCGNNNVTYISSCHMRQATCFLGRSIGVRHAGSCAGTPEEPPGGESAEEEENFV

[9] = molecular target: Dickkopf-related protein 1 (Homo sapiens) (UniProt O94907); assay: small molecules binding DKK1 protein – biochemical, small-molecule microarray, 635 nm fluorescence scan, primary screen (AID 1106); conditions: higher = more signal;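 note: score merges emission near 667 nm with signal to noise over three replicate slides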
Chain of Dickkopf-related protein 1 (Homo sapiens) (O94907 whole entry, looked up): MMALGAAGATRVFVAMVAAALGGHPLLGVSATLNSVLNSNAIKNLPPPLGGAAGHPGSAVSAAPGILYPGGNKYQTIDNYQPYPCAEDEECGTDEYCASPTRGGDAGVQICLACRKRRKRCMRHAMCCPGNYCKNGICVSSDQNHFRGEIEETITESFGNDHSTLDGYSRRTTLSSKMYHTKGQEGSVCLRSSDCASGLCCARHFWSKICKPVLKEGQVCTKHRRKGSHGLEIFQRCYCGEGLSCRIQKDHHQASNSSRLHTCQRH

[10] = tested on: Inhibin beta A chain (activin A); assay: small molecules binding activin A – biochemical, small-molecule microarray, 635 nm fluorescence scan, primary screen (AID 1107); conditions: INHBA, higher = more signal;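 note: mouse activin A protein probed at 4.33 µg/mL on printed slides; score merges bound-protein fluorescence near 667 nm with spot signal-to-noise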
[11] = tested on: Human papillomavirus type 1a protein E7 (residues 44-93); assay: small molecules binding HPV E7 44-93 – biochemical, small-molecule microarray, residues 44-93, 635 nm fluorescence, primary screen (AID 1108); conditions: fluorescence 635 nm, higher = more signal;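 note: E7 fragment applied at 1 µg/mL in TBST for 1 h at 4 C; score combines spot fluorescence with its signal to noise ratio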
[12] = hepatitis C replication reporter changes, two-sided – Huh7 cells, luciferase reporter, HCV replication inhibitor project, primary screen (AID 1109); conditions: Huh7 HCV replicon luciferase reporter, 48 h; higher = more signal;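 note: huh7 hepatoma cells harbouring a luciferase neomycin HCV replicon reporter; luciferase luminescence as measure of HCV replicon replication; test concentration not given here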
[13] = molecular target: Left-right determination factor 2 (Homo sapiens) (UniProt O00292); assay: small molecules binding LEFTY2 protein – biochemical, small-molecule microarray, 635 nm fluorescence scan, primary screen (AID 1110); conditions: higher = more signal
Chain of Left-right determination factor 2 (Homo sapiens) (O00292 whole entry, looked up): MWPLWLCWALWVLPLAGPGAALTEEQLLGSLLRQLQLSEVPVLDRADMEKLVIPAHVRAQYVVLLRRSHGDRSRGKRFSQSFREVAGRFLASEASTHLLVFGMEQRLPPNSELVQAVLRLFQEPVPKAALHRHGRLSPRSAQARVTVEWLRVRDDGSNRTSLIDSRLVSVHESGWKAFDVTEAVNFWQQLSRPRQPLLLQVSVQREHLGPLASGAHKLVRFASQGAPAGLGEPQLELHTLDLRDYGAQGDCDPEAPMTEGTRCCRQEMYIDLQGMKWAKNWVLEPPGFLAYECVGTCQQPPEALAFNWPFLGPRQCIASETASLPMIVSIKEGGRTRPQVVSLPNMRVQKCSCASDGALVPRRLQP

[14] = molecular target: Calmodulin-1 (Homo sapiens) (UniProt P0DP23); assay: small molecules binding calmodulin-1 with EGTA – biochemical, small-molecule microarray, Cy5-labelled CALM1, profiling panel (AID 1111); conditions: Cy5-CALM1 binding fluorescence, higher = more signal;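 note: labelled calmodulin applied in Tris saline Tween buffer holding calcium plus EGTA and DTT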
[15] = molecular target: Calmodulin-1 (Homo sapiens) (UniProt P0DP23); assay: small molecules binding Ca-loaded calmodulin-1 – biochemical, small-molecule microarray, Cy5-labelled CALM1, plus calcium, artefact control for SMM control-protein annotation, profiling panel (AID 1112); conditions: Cy5-CALM1 binding fluorescence, higher = more signal;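 note: score merges spot fluorescence with signal to noise from triplicate slides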
[16] = probe aWnt5a binding to arrayed compounds – biochemical, biotinylated probe, 635/667 nm fluorescence, primary screen (AID 1113); conditions: small-molecule microarray, higher = more signal;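 note: score merges 667 nm fluorescence intensity with signal-to-noise per printed feature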
[17] = probe aShh binding to arrayed compounds – biochemical, biotinylated probe, 635/667 nm fluorescence, primary screen (AID 1114); conditions: small-molecule microarray, higher = more signal;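 note: probe is biotin-labelled aShh protein from a stem cell growth factor screen; measures binding of labelled protein to compounds printed on the slide; score merges feature fluorescence at 667 nm with signal-to-noise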
[18] = probe aNog binding to arrayed compounds – biochemical, biotinylated probe, 635/667 nm fluorescence, primary screen (AID 1115); conditions: small-molecule microarray, higher = more signal;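 note: probe is biotinylated aNog protein used at 0.15 µg/mL for 1 h at 4 C; z-score combines 667 nm fluorescence of each spot with its signal to noise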
[19] = molecular target: Torsin-1A-interacting protein 1 (Homo sapiens) (UniProt Q5JTV8); assay: compound microarray binding of lysate hLAP1 – cell lysate, small-molecule microarray, COS7 lysate, 635/667 nm fluorescence, primary screen (AID 1116); conditions: 635 nm fluorescence, higher = more signal
Chain of Torsin-1A-interacting protein 1 (Homo sapiens) (Q5JTV8 whole entry, looked up): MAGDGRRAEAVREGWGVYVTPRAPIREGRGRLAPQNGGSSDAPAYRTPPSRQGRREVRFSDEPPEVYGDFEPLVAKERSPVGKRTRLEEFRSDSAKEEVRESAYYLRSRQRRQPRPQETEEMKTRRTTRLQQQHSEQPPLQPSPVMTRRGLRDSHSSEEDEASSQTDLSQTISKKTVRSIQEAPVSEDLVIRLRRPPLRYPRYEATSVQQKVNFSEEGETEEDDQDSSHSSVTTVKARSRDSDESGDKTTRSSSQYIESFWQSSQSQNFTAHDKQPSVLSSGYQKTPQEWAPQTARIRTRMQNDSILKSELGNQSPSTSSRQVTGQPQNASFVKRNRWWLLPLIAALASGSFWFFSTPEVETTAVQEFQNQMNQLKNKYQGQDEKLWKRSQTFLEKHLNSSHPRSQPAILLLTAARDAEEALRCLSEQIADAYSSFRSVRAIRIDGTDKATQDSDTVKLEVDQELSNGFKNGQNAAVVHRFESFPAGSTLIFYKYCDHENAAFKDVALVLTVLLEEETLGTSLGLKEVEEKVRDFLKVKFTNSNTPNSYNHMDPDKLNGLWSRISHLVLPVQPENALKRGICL

[20] = molecular target: Alpha-bungarotoxin (Bungarus multicinctus) (UniProt P60615); assay: compounds binding labelled alpha-BTX control protein – biochemical, small-molecule microarray, Alexa647 label, 635/667 nm fluorescence, artefact control for SMM control protein annotation, profiling panel (AID 1117); conditions: alpha-BTX-A647 binding fluorescence, higher = more signal
Chain of Alpha-bungarotoxin (Bungarus multicinctus) (P60615 whole entry, looked up): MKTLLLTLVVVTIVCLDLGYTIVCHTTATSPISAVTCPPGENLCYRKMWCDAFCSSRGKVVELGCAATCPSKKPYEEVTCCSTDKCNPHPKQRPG

| SMILES | composite z-score [1] | composite z-score [2] | composite z-score [3] | z-score [4] | composite z-score [5] | composite z-score [6] | composite z-score [7] | composite z-score [8] | composite z-score [9] | composite z-score [10] | composite z-score [11] | z-score [12] | composite z-score [13] | composite z-score [14] | composite z-score [15] | composite z-score [16] | composite z-score [17] | composite z-score [18] | composite z-score [19] | composite z-score [20] |
| --- | --- | --- | --- | --- | --- | --- | --- | --- | --- | --- | --- | --- | --- | --- | --- | --- | --- | --- | --- | --- |
| COCCOC(=O)N1C(=O)[C@@]2(c3cc(C#Cc4ccc(OC)cc4)ccc31)[C@H](C(=O)N1CCCCCCC1)[C@H]1C(=O)O[C@H](c3ccccc3)[C@H](c3ccccc3)N1[C@@H]2c1ccc(O)cc1 | 0.773 | 1.12 | 0.522 | -0.527 (inactive) | 0.546 | 1.15 | 0.519 | 1.31 | 0.567 | 1.35 | 1.36 | -0.949 | 0.505 | 0.172 | 0.184 | -0.0239 | 0.603 | 1.18 | 0.604 | 0.723 |
| [N-]=[N+]=NCc1ccccc1C[C@]1(C(=O)NCC(O)CO)N=C(c2ccc(OCCCO)cc2)O[C@H]1c1ccccc1CN=[N+]=[N-] (stereo not given in full) | 0.425 | 0.384 | 0.953 | -0.47 (inactive) | 1.08 | 1.15 | -0.154 | -0.392 | -0.749 | 0.387 | 1.47 | -2.88 | -0.353 | 1.42 | 0.786 | 0.115 | 0.541 | 0.721 | 2.41 | 1.21 |
| O=C1NC(=O)C2C1C=CC(C(O)c1cc(C(F)(F)F)cc(C(F)(F)F)c1)N2Nc1ccc(Cl)cc1Cl (stereo not given) | 0.314 | 0.853 | 0.824 | 0.916 (inactive) | 0.336 | -0.514 | -0.66 | -0.0146 | -0.953 | 0.701 | -0.158 | -0.99 | -0.256 | 1.91 | 1.29 | -0.0405 | 0.431 | 0.676 | 1.86 | 0.526 |
| CC(C)C(=C=CC[C@@H](O)c1ccccc1OCCO)C[C@@H](O)COCc1ccccc1 | 1.23 | 0.469 | 0.264 | -2.12 (inactive) | 1.35 | -0.0582 | 0.22 | 0.589 | -0.691 | 1.35 | 0.247 | -1.21 | 0.639 | 0.277 | 0.652 | -0.128 | -0.0769 | 0.583 | 0.573 | -0.345 |
| O=C1OCC=C[C@H]2OC34C=CCN(Cn5nnc6ccccc65)C(=O)[C@H]3N(CCCCCCO)C(=O)[C@@H]4[C@@H]12 (stereo not given in full) | 1.25 | 0.0374 | 0.538 | 0.434 (inactive) | -0.577 | 0.0986 | -0.896 | -1.02 | -0.566 | 0.955 | -0.0554 | -0.113 | -1.14 | -0.129 | -0.004 | -0.152 | -0.16 | 0.162 | 3.14 | -0.608 |
